# Screening results from PubChem BioAssay.
# GPR32 ag: qHTS for Agonists of Human Resolvin D1 Receptor DRV1. Probable G-protein coupled receptor 32 (Homo sapiens), O75388. CHO-K1 GPR32 beta-arrestin PathHunter luminescence, 90 min; zero percent set by DMSO-only wells. activation, % at 76.9 µM. 2.5% of 48,000 active. AID 1346428, 2018;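 active means activation of at least 60% and not above a set upper limit, about 1 call in 100 departs from these limits; inconclusive means activation of 40% to 60%, or above that upper limit; inactive means activation under 40%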; further: 0% is about no effect
# Target sequence (O75388 whole entry, looked up): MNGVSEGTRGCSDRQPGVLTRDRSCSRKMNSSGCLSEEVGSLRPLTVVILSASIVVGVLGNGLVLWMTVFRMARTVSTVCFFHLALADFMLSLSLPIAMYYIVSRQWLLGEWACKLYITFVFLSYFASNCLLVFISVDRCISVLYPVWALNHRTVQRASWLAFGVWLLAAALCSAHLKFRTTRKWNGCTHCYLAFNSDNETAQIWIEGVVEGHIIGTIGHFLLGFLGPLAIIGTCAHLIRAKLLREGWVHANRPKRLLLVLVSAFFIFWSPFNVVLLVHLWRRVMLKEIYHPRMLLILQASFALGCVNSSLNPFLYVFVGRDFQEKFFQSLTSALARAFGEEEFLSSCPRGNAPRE
#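 Step 1: seed CHO-K1 GPR32 beta-arrestin cells, 2,500/well, overnight at 37 °C. Step 2: add compounds, 90 min at 37 °C. Step 3: detection reagent, 1 h ambient, then luminescence.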
# GALC G270D act: A Novel Cell-Based Assay to Identify Small Molecules for B -Galactocerebrosidase; P54803; 145M-Twi-hGALC-G270D cells (Twitcher mouse brain line with human GALC G270D), HMU-beta-Gal fluorescence, 48 h; Potency, µM (top dose mostly 57.5 µM), hits mostly activators; 0.1% of 45,000 active; further: potency means the concentration at half of the fitted maximal effect; 0% is about no effect; nearly all actives have a fitted effect of over 65% in size
#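 Brain-derived Twitcher mouse 145M-Twi cells stably expressing human GALC-G270D or wild-type GALC, treated live, then residual GALC activity read by fluorescence of HMU-b-Gal substrate (0.1 mM final) in citrate-phosphate buffer pH 5.2 with sodium taurocholate. Signal increase indicates enhancement.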
# SKOV3 invasion: Primary qHTS assay for Inhibitors of ovarian cancer metastasis using an organotypic tumor microenvironment (TME) model; SKOV3ip1-GFP adhesion/invasion on 3D omental model, fluorescence; AID 1963576, 2024; Potency, µM (titrated, usually from 45.8 µM), for the others: at the highest dose activity change, negative = inhibition, hits mostly inhibitors; 0.1% of 46,000 active;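 further: potency means the concentration at half of the fitted maximal effect; plate controls were DMSO wells for no effect and tomatine positive control wells for full effect; nearly all actives have a fitted effect of over 65% in size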
#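 Primary human omental fibroblast/mesothelial 3D culture pre-formed 48 h. SKOV3ip1-GFP cells added with compounds (0.36-46 umol/L), incubated 2 h RT/16 h 37 C, fixed; GFP cells quantified at 488/509 nm.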
# FH mod: Identification of activators of human fumarate hydratase by quantitative high-throughput screening; Potency, µM (series often up to 79.9 µM), without a hit: at the top dose activity change, negative = inhibition, usual class: inhibitors; FH coupled MDH/diaphorase resazurin fluorescence, 15 min; 0.22% of 54,000 active; Fumarate hydratase, mitochondrial (Homo sapiens), P07954; further: potency means the concentration at half of the fitted maximal effect; on the % scale 0 is the no-effect control and ±100 the full control effect; the screen sought activators but most active calls are inhibition curves; nearly all actives have a fitted effect of over 45% in size
# * hit, by the source's call; i = inactive; u = inconclusive; x = no result shown; ! = not confirmed by another sample; [ ] = dose if it differs, or a comment. Hits are enriched below; roughly 2.9% of the tested compounds scored in any of these assays. Unless noted, the call rests on the fitted dose curve; in most records, active means well fitted curve in the direction sought with a large enough effect; inconclusive means small, poorly fitted or top-dose-only effect, or another doubt; inactive means no such curve, though single readings can be large; an effect the other way counts as inactive or inconclusive.
SMILES,GPR32 ag,GALC G270D act,SKOV3 invasion,FH mod
Cc1ccc(NC(=O)CC(C)S(=O)(=O)c2ccc3c(c2)NC(=O)CO3)c(C)c1 (configuration not stated),74*,i,3%,-19%
Cc1ccc(Nc2c3c(nc4ccccc24)CCC3)cc1F,-24,i,-22%,-15%
CCCCCn1c(NCc2ccccc2OC)nc2ccccc21,10,i,u,-17%
CC(=O)c1c(C)cc(O)cc1O[C@@H]1O[C@H](CO)[C@@H](O)[C@H](O)[C@H]1O,x,x,x,-2%[53.3 µM]
C[C@@H]1O[C@@H](O[C@H]2CC[C@@]3(C)[C@H](CC[C@@H]4[C@H]3C[C@@H](O)[C@]3(C)[C@@H](C5=CC(=O)OC5)CC[C@]43O)C2)C[C@H](O)[C@@H]1O[C@H]1C[C@H](O)[C@H](O[C@H]2C[C@H](O)[C@@H](O)[C@@H](C)O2)[C@H](C)O1 (stereo in doubt),x,x,-16%[92.2 µM],12%
Cc1ccc(NC(=O)C2CCN(S(=O)(=O)c3cccc4nonc34)CC2)cc1C,101*,i,i,-1%
O=C(O)C1=CC(=C(c2ccc(O)c(C(=O)O)c2)c2ccc(O)c(C(=O)O)c2)C=CC1=O,-15,x,x,16µM*
CC1(C)CC[C@]2(C(=O)O)CC[C@]3(C)C(=CCC4[C@@]5(C)CC[C@H](O[C@H]6O[C@H](C(=O)O)[C@@H](O)[C@H](O[C@@H]7O[C@H](CO)[C@H](O)[C@H](O)[C@H]7O)[C@H]6O)C(C)(C)C5CC[C@]43C)[C@@H]2C1 (some centres not stated),x,x,x,4%[20.6 µM]
Cc1ccc(NC(=O)CCS(=O)(=O)c2ccc(Br)s2)c(Br)c1,71*,i,2%,-3%
O=C1C(SCCO)=C(SCCO)C(=O)c2ccccc21,-22,x,x,7.9µM*
COC(=O)CSc1nnc2n(-c3ccccc3)c(=O)c3c4c(sc3n12)COC(C(C)C)C4 (configuration not stated),65*,i,i,-14%
COC(=O)CCSCc1ccc(-c2onc(C)c2NC(=O)OC(C)c2ccccc2Cl)cc1 (configuration not stated),x,x,x,-11%
CCCc1c(OCCCCc2nn[nH]n2)ccc(C(C)=O)c1O,87*,i,x,-5%[53.3 µM]
Cc1cccc(C)c1Nc1c(-c2ccccc2Cl)nc2cnccn12,11,22µM*,i,-4%
N#Cc1cccc(CN2CCC(N(Cc3cccnc3)C(=O)Nc3ccccc3-c3ccccc3)CC2)c1,x,x,x,-5%
COc1ccc(N2CCN(C(=O)CCNS(=O)(=O)c3ccc4c(c3)CCN4C(=O)C3CC3)CC2)cc1,20,i,-6%,-5%
CC(C)c1ccc(OCC(=O)Nc2c(Cl)ccc3nsnc23)cc1,45,i,-7%,-17%
Nc1ccc(O)c(C(=O)O)c1,-28,i,x,u
Cc1c(C(=O)Nc2ccc(N3CC(C)OC(C)C3)nc2)cccc1-c1ccc(OC(F)(F)F)cc1 (configuration not stated),x,x,x,5%
Cc1cc2c(C(C)C)c(O)c(O)c(C=O)c2c(O)c1-c1c(C)cc2c(C(C)C)c(O)c(O)c(C=O)c2c1O,-19,i,-13%,28µM*!
CC(=O)c1cccc(NC(=O)CCS(=O)(=O)c2ccc(Br)s2)c1,13,i,-2%,-7%
CC(=O)c1ccc(NC(=O)CC2Oc3ccc(C)cc3NC2=O)cc1 (configuration not stated),65*,i,-1%,4%
CC1=C(C(=O)OCc2ccc(C)cc2)C(c2ccccc2F)CC(=O)N1 (configuration not stated),67*,i,i,-23%
Cc1cc(-n2ccnc(NCCc3ccc(S(N)(=O)=O)cc3)c2=O)ccc1Br,120*,i,-1%,-3%
O=C(Nc1ccc2nc(SCc3ccccc3)sc2c1)c1ccccc1F,27,i,-4%,-2%
SMILES,GPR32 ag,GALC G270D act,SKOV3 invasion,FH mod
C=C1CCC2(OC1)OC1CC3C4CC=C5CC(O)CC(O[C@@H]6OC[C@H](OC(=O)C(O)C(C)CC)[C@H](O)[C@H]6O[C@@H]6O[C@@H](C)[C@H](O)[C@@H](O)[C@H]6O)C5(C)C4CCC3(C)C1C2C (some centres not stated),x,x,x,5%[20.6 µM]
CCc1ccc(NCc2cc3cc4c(cc3n(CC(=O)Nc3cccc(OC)c3)c2=O)OCO4)cc1,-44,28µM*,7%,-18%
CCCCn1c(=N)n(CCOc2ccccc2OC)c2ccccc21,65*,i,u,-4%
COc1ccc(Cl)cc1NC(=O)C1CCN(S(=O)(=O)c2ccc(F)cc2)CC1,24,i,-9%,-10%
O=C(CC1Nc2cccc3cccc(c23)NC1=O)Nc1ccc(F)cc1 (configuration not stated),64*,i,-8%,-23%
C#CC1(O)CC[C@H]2[C@@H]3CCC4=CCCC[C@@H]4[C@H]3CC[C@@]21C (some centres not stated),105*,i,x,-17%[53.3 µM]
CCCCOc1ccc(C(=O)N2CCN(CCc3ccccn3)CC2)cc1,17,8.9µM*,2%,4%
O=C(NCCc1csc2nc(-c3ccccc3F)nn12)c1ccccc1C(F)(F)F,26,i,1%,-21%
Cc1noc(C)c1-c1cc(O)cc(C(O)c2ccccc2)c1 (configuration not stated),x,x,x,5%
CC[C@H](C)/C=C(C)/C=C/C1=CC2=C(Cl)C(=O)[C@](C)(O)[C@H](OC(C)=O)[C@H]2CO1,x,x,x,-12%[53.3 µM]
COc1ccccc1CNC(=O)c1cccc(N2CCCS2(=O)=O)c1,21,i,-7%,-23%
COc1ccc(-c2noc(CNC(=O)c3ccc(OC)cc3OC)n2)cc1,-5,i,i,-19%
O=C(CSc1ncc(CO)n1Cc1ccccc1)Nc1nc2ccccc2s1,60*,i,39%,-2%
COc1cc(C(=O)O)ccc1NC(=O)C1NC(CC(C)(C)C)C(C#N)(c2ccc(Cl)cc2F)C1c1cccc(Cl)c1F (configuration not stated),x,x,x,32µM*
CCN(CC)c1cc(C)c2cc(NC(=O)c3cccc(F)c3)ccc2n1,92*,i,-6%,-22%
NC(N)=NC(=O)c1cnn(-c2cccc3ncccc23)c1C1CC1,x,x,x,5%
C/C=C(\C)C(=O)OC[C@H]1O[C@H](O[C@H]2O[C@H](CO)[C@@H](OC(=O)/C(C)=C/C)[C@H](O)[C@H]2O[C@@H]2O[C@H](CO)[C@@H](O)[C@H](O)[C@H]2O)[C@H](O[C@@H]2O[C@H](CO)[C@@H](O)[C@H](O)[C@H]2O)[C@@H](O)[C@@H]1O,x,x,x,1%[20.6 µM]
CCn1c(=O)cc(OCC(=O)Nc2cc(OC)c(OC)c(OC)c2)c2ccccc21,90*,i,-5%,-9%
CC(C)(C)c1ccc(OCCSc2nc(-c3cccs3)nc3cc(=O)[nH]n23)cc1,68*,x,-6%,x
O=C(NCCc1csc(-c2cccc(F)c2)n1)c1ccc(Br)o1,94*,i,i,-11%
Cn1c(=O)oc2cc(S(=O)(=O)NC(Cc3ccccc3)C(=O)NCc3ccc(F)cc3)ccc21 (configuration not stated),-6,i,i,9%
